# D1 antagonist: human D1 dopamine receptor antagonism. HEK293 TREx D1 cells, calcium flux, dopamine EC80; stronger effect = lower value. activity change, negative = inhibition, % at 10 µM. hit rate 3.2% among 360,000. AID 504652; in the data active means activity change below about -30%; further: on the % scale 0 is the no-effect control and ±100 the full control effect
# Target sequence (P21728 whole entry, looked up): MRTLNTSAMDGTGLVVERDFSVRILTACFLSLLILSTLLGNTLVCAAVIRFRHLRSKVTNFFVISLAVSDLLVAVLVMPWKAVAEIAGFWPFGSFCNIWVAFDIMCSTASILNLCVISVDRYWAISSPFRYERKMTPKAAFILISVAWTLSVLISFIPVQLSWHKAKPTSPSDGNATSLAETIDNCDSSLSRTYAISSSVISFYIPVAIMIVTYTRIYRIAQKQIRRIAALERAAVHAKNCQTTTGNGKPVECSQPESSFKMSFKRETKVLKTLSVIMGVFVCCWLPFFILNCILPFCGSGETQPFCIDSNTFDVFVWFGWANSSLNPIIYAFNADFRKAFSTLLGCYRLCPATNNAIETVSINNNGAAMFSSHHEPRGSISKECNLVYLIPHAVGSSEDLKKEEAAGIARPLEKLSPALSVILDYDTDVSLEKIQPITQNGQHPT
#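 Inducible Hek293 Trex D1 cells (tetracycline, overnight, 30 C). Calcium dye 30–90 min RT. Antagonist mode: EC80 dopamine added after 180 s compound read.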
# D1 potentiator: potentiators of human D1 dopamine receptor. P21728. AID 504651. hit rate 0.036% among 360,000. HEK293 TREx D1 cells, calcium flux, dopamine EC20 potentiation. potentiation, % at 10 µM; in the data active means potentiation above about 30%; further: 0% is about no effect
# D1 ag: human D1 receptor agonism; hit rate 1% among 360,000; activation, % at 2 µM; HEK293 T-REx D1 cells, calcium flux, agonist mode; P21728; further: 0% is about no effect
#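 Agonism was scored from calcium flux recorded over 180 s (1 read/s) after pintool compound addition, following a 10-cycle baseline. Cells were inducible force-coupled HEK293 TREx D1, plated overnight at 30 C and loaded with no-wash calcium dye.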
# TRHR enhancer: TRH receptor (human) allosteric enhancement; TRHR cells, fluo-8 calcium fluorescence, EC20 TRH enhancement; enhancement, % at 2 µM; hit rate 0.66% among 360,000; AID 493056; in the data active means enhancement above about 30%; further: 0% is about no effect
#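 Enhancer read-out: after compound pinning and an initial kinetic agonist-mode read, an EC20 of TRH (10 nM final) was injected and fluo-8 calcium signal (Ex 480/Em 530) followed at 1 s/cycle for 100 cycles in TRHR-expressing cells.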
# LDHA inh: blocks human lactate dehydrogenase A; P00338; purified LDHA, NADH/diaphorase-resazurin fluorescence; stronger effect = lower value; activity change, % (values are at about 110 or 230 µM); hit rate 0.15% among 480,000; AID 1347041; in the data active means activity change below about -30%;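 further: plate controls were DMSO wells for no effect and wells without enzyme for full effect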
#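 Human LDH5 at 2 nM final in Tris HCl pH 7.4 with 0.06 mM NADH and 0.2 mM pyruvate, reacted 5 minutes at room temperature. Remaining NADH coupled via diaphorase/resazurin; resorufin fluorescence read at 0 and 20 minutes, normalized to enzyme-free and DMSO wells.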
# TRHR ag: TRH receptor (human) agonism. P34981. TRHR cells, calcium flux fluo-8, FDSS agonist mode. activation, % at 2 µM. hit rate 0.18% among 360,000. AID 493084; further: 0% is about no effect
#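 Agonist-mode FDSS calcium read (Ex 480/Em 530, 1 s cycles) in 1536-well TRHR cells with fluo-8 dye, after 10-cycle baseline and 23 nL compound addition; TRH at EC20 (10 nM final) added afterwards for the enhancer phase.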
# Numbers without * were called inactive; nt = no result shown. Rows were chosen to be rich in hits. Some 3.6% of all compounds tested hit in one or more screens of this group. Unless noted, no stated cut-off is given here; in the data, active means activation above about 30%; inactive means the rest.
SMILES,D1 antagonist,D1 potentiator,D1 ag,TRHR enhancer,LDHA inh,TRHR ag
COc1ccc(-c2cc(C(=O)NCCc3ccccc3)c3cc(C(C)C)ccc3n2)cc1,12,-2,7,-4,-8,1
Cc1sc(N)nc1Cc1ccccc1,nt,nt,nt,nt,-2,nt
CCOC(=O)C1=NN(c2ccccc2)C2C(=O)N(c3ccccc3OC)C(=O)C12 (stereo unspecified),11,3,5,0,-5,-1
c1ccc(-n2ncc3c(NCCN4CCCCC4)ncnc32)cc1,1,-3,5,3,-3,1
CCOc1ccccc1OCCOc1ccc(Cl)c(CC)c1,nt,nt,nt,nt,1,nt
COc1ccccc1N1CCN(C(=S)Nc2cccc(C)c2)CC1,3,2,2,0,-8,0
Cc1cc(C)cc(OCC(=O)NNC(=O)c2ccccn2)c1,-38*,-1,2,1,0,0
Nc1nn(-c2ccccc2)c(N)c1N=Nc1cccc(F)c1,-13,-4,-1,3,5,0
CC(=O)Nc1ccc(S(=O)(=O)Nc2cccn(Cc3ccc(C)cc3)c2=O)cc1,-24,2,5,33*,-2,1
CCN(CC)CCNCC(O)(c1ccc(Cl)cc1)c1ccc(Cl)cc1,-28,-7,32*,-4,-4,5
CC(=O)Nc1ccc(S(=O)(=O)Nc2ccccc2N2CCOCC2)cc1Cl,-1,8,1,-9,-7,1
COc1ccc(Nc2ncc(C(=O)Nc3cc(Cl)ccc3OC)c3ccccc23)cc1,nt,nt,nt,nt,-5,nt
C=CCNCCCCOc1ccc(OCc2ccccc2)cc1,-6,-5,45*,-1,-18,1
Nc1nc(O)c(Sc2ccccc2[N+](=O)[O-])c(=O)[nH]1,-12,nt,6,-8,-52*,-2
Cc1ccc(C(=O)NCCc2nc3cc(NC(=O)C4CCCCC4)ccc3n2C)cc1F,nt,nt,nt,nt,-19,nt
CC(Nc1nccc(C(F)(F)F)n1)c1cccc([N+](=O)[O-])c1 (stereo unspecified),nt,nt,nt,nt,11,nt
Cc1cc(C)cc(-n2c(C)cc(/C=N\NC(=O)COc3cccc4cccnc34)c2C)c1,11,3,45*,-2,0,0
COC(=O)C1=CNC=C(C(=O)OC)C1c1ccc(C(=O)OC)cc1,-6,-4,38*,1,-3,9
O=C(Nc1ccc(-c2csc(Nc3ccccc3)n2)cc1)c1cccc(C(F)(F)F)c1,-47*,-5,3,1,-9,0
COc1ccc(-c2csc(NC(=O)c3cccc(S(=O)(=O)N4CCN(C)CC4)c3)n2)cc1,-48*,-9,19,4,0,0
Cc1ccc(N(C)S(=O)(=O)c2cccc(C(=O)Nc3ccc(C)cn3)c2)cc1,-88*,4,3,2,-1,0
Cc1cc(Cl)ccc1OC(C)C(=O)Oc1ccc(-c2ccc(C#N)cc2)cc1 (stereo unspecified),nt,nt,nt,nt,9,nt
CC(=O)Nc1ccc(C)cc1S(=O)(=O)N1CCCCCC1c1cccs1 (stereo unspecified),nt,nt,nt,nt,0,nt
CNC(=O)c1cc2cc(OC)ccc2oc1=O,0,3,0,0,-4,1
CCN(CC)S(=O)(=O)c1cccc(C(=O)N/N=C2\CCCC(=O)C2)c1,21,-2,38*,-14,-2,9
SMILES,D1 antagonist,D1 potentiator,D1 ag,TRHR enhancer,LDHA inh,TRHR ag
O=C(Nc1nnc(-c2ccncc2)s1)C(=O)c1c[nH]c2ccccc12,nt,nt,nt,nt,6,nt
Cn1c(=O)c2c(ncn2CC(COCc2ccccc2)OCc2ccccc2)n(C)c1=O (stereo unspecified),-55*,-4,1,-3,-11,0
CCc1cc(=O)oc2cc(OCC(=O)NCCC#N)ccc12,nt,nt,nt,nt,-2,nt
CCC(C)[C@H](NC(=O)NCCc1ccc(F)cc1)C(=O)O (stereo partly specified),nt,nt,nt,nt,3,nt
CN(c1ccc(C(=O)N2CCCCCC2)cc1)S(=O)(=O)c1ccc(Cl)cc1,-38*,-8,17,-10,-3,-1
COc1ccc(-c2c3c(nc4sc(C(=O)Nc5cccc(OC)c5)c(N)c24)CC(C)(C)CC3=O)cc1,3,-2,4,-1,-3,0
CCOC(=O)Cn1c(=O)oc2cc(S(=O)(=O)N3CCN(c4ccc(C(C)=O)cc4)CC3)ccc21,-43*,-5,9,5,-12,1
CCC(=O)Nc1ccc(C(C)NCc2cccs2)cc1 (stereo unspecified),nt,nt,nt,nt,14,nt
CCOC(=O)CSc1nc(-c2ccccc2)nc2ccc(C)cc12,-35*,-3,5,-1,-16,3
CCOC(=O)c1ccc(NC(=S)N2CCSC2c2ccc(Cl)cc2)cc1 (stereo unspecified),-12,-8,31*,0,-9,5
CC(Sc1nc(Cl)nc2nc[nH]c12)C(=O)NCCc1c[nH]c2ccc(Cl)cc12 (stereo unspecified),nt,nt,nt,nt,-4,nt
CC(C)c1ccc(CNCC(O)c2ccccc2)cc1 (stereo unspecified),nt,nt,nt,nt,9,nt
CSc1ccccc1C(=O)Nc1ccc(CSc2ccccc2)cc1,nt,nt,nt,nt,0,nt
COc1ccc(S(=O)(=O)N2CCN(c3ccccc3F)CC2)cc1-c1noc(C)n1,-34*,-3,6,-7,-12,74*
Cc1nn(C)cc1NC(=O)Cn1nc(C(F)(F)F)cc1C1CC1,-67*,-7,-1,-1,-6,0
Cc1ccc2c(c1)nnn2C1CCN(CC(=O)NCCc2ccccc2)CC1,nt,nt,nt,nt,2,nt
COc1ccccc1NC(=O)CN1CCC(n2nnc3cc(F)ccc32)CC1,-46*,-9,1,-3,-4,-1
Cc1ccccc1OCCN(C)C(=O)NCc1cccc(Cl)c1,nt,nt,nt,nt,5,nt
Cc1ccc(-c2cnc(CCC(=O)Nc3ccccc3F)o2)cc1,nt,nt,nt,nt,4,nt
CCN(CC)C(CNC(=O)Cc1ccccc1OC)c1ccsc1 (stereo unspecified),nt,nt,nt,nt,-1,nt
CCC(C)NC(=O)c1cc2cc(OC)ccc2oc1=O (stereo unspecified),nt,nt,nt,nt,-3,nt
COc1cccc(N2CC(NS(=O)(=O)c3ccc4ccccc4c3)CC2=O)c1 (stereo unspecified),-21,-3,31*,0,1,0
N#Cc1c(N)n[nH]c1CCCNC(=O)c1ccccc1-c1ncc(-c2ccccc2)o1,nt,nt,nt,nt,0,nt
CC(C)(C)NC(=O)CSc1nc2c(c(C(F)(F)F)c1C#N)CCCC2,nt,nt,nt,nt,6,nt
Cc1cc(C)c2c(=O)cc(C(=O)Nc3sc4c(c3C(=O)NCC3CCCO3)CCCC4)oc2c1 (stereo unspecified),-16,0,-1,2,-1,0
CSC1=NC(C)(C)CC2(C)Nc3ccccc3N12 (stereo unspecified),-32*,1,0,0,-4,0
CCCc1noc(CSc2nc3sc(C)c(C)c3c(=O)n2CCOC)n1,nt,nt,nt,nt,0,nt
